Inconclusive results are not listed. Active and inactive are the calls of the source. Unless noted, calls come from the whole dose curve; as a rule, active = well fitted curve in the direction sought with a large enough effect in the repeat runs; inconclusive = weak or mixed curves; inactive = no such curve, though single readings can be large; an effect the other way counts as inactive or inconclusive.
Tests used:
[1] = qHTS assay for small molecule agonists of the p53 signaling pathway (AID 651631; calls by dose curve; note: nearly all actives have a fitted effect of over 15% in size)
How it was run: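 Stably transfected HCT-116 cells (beta-lactamase behind p53 response elements) get compounds after a 5 h settling period; 16 h later at 37 °C, FRET substrate is loaded and fluorescence read after 2 h.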

[2] = qHTS assay for small molecules that induce genotoxicity in human embryonic kidney cells expressing luciferase-tagged ATAD5 (AID 651632); note: nearly all actives have a fitted effect of over 15% in size
How it was run: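 HEK293T cells carrying a luciferase reporter tagged to ATAD5 were exposed to compound or DMSO vehicle for 16 hr at 37C, 5% CO2. Amplite was added, and after 30 min at room temperature luciferase activity was read as a marker of ATAD5 induction.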

[3] = qHTS assay for small molecule agonists of the p53 signaling pathway - cell viability (AID 651633; calls by dose curve;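 note: p53RE-bla HCT reporter cells with a stable beta-lactamase p53 reporter; series mostly up to about 83 µM; nearly all actives have a fitted effect of over 30% in size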)
How it was run: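 p53RE-bla cells, seeded at 4,000 per well and rested 5 h at 37 C/5% CO2, received compounds in DMSO for 16 h at 37 C. CellTiter-Glo was then added, and luminescence was read after 30 min at room temperature to gauge cytotoxicity.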

[4] = qHTS assay for small molecules that induce genotoxicity in human embryonic kidney cells expressing luciferase-tagged ATAD5 - cell viability (AID 651634; calls by dose curve; note: nearly all actives have a fitted effect of over 25% in size)
How it was run: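 HEK293T cells expressing luciferase-tagged ATAD5 were exposed to compound or DMSO for 15.5 hr at 37C, 5% CO2. Viability was then read as live-cell protease activity by CellTiter-Fluor fluorescence after 30 min at 37C.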

[5] = qHTS assay for small molecule disruptors of the mitochondrial membrane potential - cell viability (AID 720634; calls by dose curve;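 note: human HepG2 liver cancer cells; series mostly up to about 83 µM; nearly all actives have a fitted effect of over 20% in size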)
How it was run: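 HepG2 cells seeded overnight at 37 C, then exposed to compound or DMSO for 1 hr at 37 C, 5% CO2. m-MPI dye added, then CellTiter-Glo for 30 min at room temperature; viability read as ATP luminescence.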

[6] = qHTS assay for small molecule disruptors of the mitochondrial membrane potential (AID 720635)
How it was run: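 HepG2 cells (2,000/well) attached overnight at 37C, then took compound for 1 hr at 37C, 5% CO2. Mito-MPS dye was added for 30 min; fluorescence was read at 490/535 nm (monomers) and 540/590 nm (aggregates).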

[7] = qHTS assay to test for compound auto fluorescence at 590 nm (red) in HepG2 cells (AID 720674)
How it was run: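 Rose Bengal sodium served as the red fluorophore standard. HepG2 monolayers (overnight attachment, MEM with 10% FBS) were exposed to test compounds for 1 hr at 37 C and read at Ex 540/Em 590 nm.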

[8] = qHTS assay to test for compound auto fluorescence at 535 nm (green) in HepG2 cells (AID 720675)
[9] = qHTS assay to test for compound auto fluorescence at 460 nm (blue) in HEK293 cells (AID 720678)
How it was run: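 Auto fluorescence in the blue band was quantified as triamterene equivalency. HEK293 cells were seeded at 2,000/well, dosed after a 4-5 hr attachment, and kept overnight at 37C before the 405/460 nm reading.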

[10] = qHTS assay to test for compound auto fluorescence at 590 nm (red) in HEK293 cells (AID 720679)
How it was run: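 Autofluorescence equivalency to Rose Bengal sodium, 540/590nm, in HEK293 cells exposed overnight to 23 nL compound per well.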

[11] = qHTS assay to test for compound auto fluorescence at 535 nm (green) in HEK293 cells (AID 720680)
[12] = qHTS assay to test for compound auto fluorescence at 460 nm (blue) in HEK293 cell free culture (AID 720681)
How it was run: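 Test compounds were pinned into cell-free culture medium (DMEM with 10% FBS) and fluorescence was read directly at Ex/Em 405/460 nm. Signals were expressed as fluorescence equivalents of triamterene, with DMSO vehicle as control.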

[13] = qHTS assay to test for compound auto fluorescence at 535 nm (green) in HEK293 cell free culture (AID 720682)
How it was run: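 Using fluorescein as calibrant, autofluorescence was quantified at 485/535 nm in cell-free DMEM containing 10% FBS after pintool addition of compound or vehicle.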

[14] = qHTS assay to test for compound auto fluorescence at 590 nm (red) in HEK293 cell free culture (AID 720683)
How it was run: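 Tox21 10K library compounds were pinned into cell-free DMEM with 10% FBS and fluorescence was read at excitation 540 nm. Activity is expressed as Rose Bengal sodium equivalency.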

[15] = qHTS assay to test for compound auto fluorescence at 590 nm (red) in HepG2 cell free culture (AID 720684)
How it was run: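 Measured in medium alone (MEM containing 10% FBS) following pintool addition of compound; emission at 590 nm with 540 nm excitation, referenced to Rose Bengal sodium.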

[16] = qHTS assay to test for compound auto fluorescence at 460 nm (blue) in HepG2 cell free culture (AID 720685)
How it was run: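 Compound (23 nL) or DMSO pinned into cell-free MEM with 10% FBS; blue fluorescence read at 405/460 nm excitation/emission, expressed as auto-fluorescence equivalency to triamterene.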

[17] = qHTS assay to test for compound auto fluorescence at 535 nm (green) in HepG2 cell free culture (AID 720686)
[18] = qHTS assay to test for compound auto fluorescence at 460 nm (blue) in HepG2 cells (AID 720687)
How it was run: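 Cells (2,000/well in MEM with 10% FBS) attached overnight at 37 C, then were exposed to compound or DMSO for 1 hr at 37 C, 5% CO2. Fluorescence read at Ex/Em 405/460 nm, expressed as triamterene-equivalent signal.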

[19] = molecular target: Glucocorticoid receptor (Homo sapiens) (UniProt P04150); experiment: qHTS assay to identify small molecule agonists of the glucocorticoid receptor (GR) signaling pathway (AID 720691; active = well fitted activation curve with a large enough effect in the signal ratio in the repeat runs, not every such curve was filed as active; the % refers to the signal ratio)
Glucocorticoid receptor (Homo sapiens), sequence (P04150 whole entry, looked up): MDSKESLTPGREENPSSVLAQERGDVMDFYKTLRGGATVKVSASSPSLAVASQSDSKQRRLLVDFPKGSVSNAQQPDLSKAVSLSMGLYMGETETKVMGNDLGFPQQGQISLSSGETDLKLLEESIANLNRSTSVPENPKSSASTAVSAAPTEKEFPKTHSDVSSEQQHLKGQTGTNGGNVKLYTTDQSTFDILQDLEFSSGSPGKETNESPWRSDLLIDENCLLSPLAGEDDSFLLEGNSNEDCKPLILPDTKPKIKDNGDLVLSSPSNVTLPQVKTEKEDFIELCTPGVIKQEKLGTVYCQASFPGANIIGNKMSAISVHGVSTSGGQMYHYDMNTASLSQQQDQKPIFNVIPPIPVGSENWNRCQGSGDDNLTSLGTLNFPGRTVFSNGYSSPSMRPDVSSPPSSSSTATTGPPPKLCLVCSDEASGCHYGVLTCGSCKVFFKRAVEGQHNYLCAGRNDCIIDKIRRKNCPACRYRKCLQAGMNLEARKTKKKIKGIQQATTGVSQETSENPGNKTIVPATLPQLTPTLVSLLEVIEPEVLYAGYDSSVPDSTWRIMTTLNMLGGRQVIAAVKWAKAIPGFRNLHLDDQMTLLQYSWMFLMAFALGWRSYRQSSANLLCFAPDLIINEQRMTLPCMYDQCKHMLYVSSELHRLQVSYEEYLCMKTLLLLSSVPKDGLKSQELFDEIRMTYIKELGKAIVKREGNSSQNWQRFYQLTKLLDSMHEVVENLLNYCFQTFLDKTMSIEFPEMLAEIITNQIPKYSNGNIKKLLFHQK
How it was run: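 GR-bla HeLa cells (beta-lactamase reporter under glucocorticoid response element) were plated 4 h at 37 C/5% CO2, given compounds in DMSO, and incubated 18 h at 37 C. LiveBLAzer B/G FRET substrate was added for 2 h at room temperature, then fluorescence intensity read.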

[20] = molecular target: Glucocorticoid receptor (Homo sapiens) (UniProt P04150); experiment: qHTS assay to identify small molecule antagonists of the glucocorticoid receptor (GR) signaling pathway (AID 720692; active = well fitted inhibition curve with a large enough effect in the signal ratio in the repeat runs, not every such curve was filed as active; the % refers to the signal ratio)
How it was run: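 GR-bla HeLa cells (beta-lactamase reporter under glucocorticoid response element) were pre-plated 4 h at 37 C, treated with compounds plus 5 nM dexamethasone (final) for 18 h, then read by LiveBLAzer B/G FRET fluorescence after 2 h.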

Measured: Potency

CCCCCCCC(=O)N(C)C
not listed: [19] | [20]
inactive: all other assays above

N[C@H]1C(O)O[C@H](CO)[C@@H](O)[C@@H]1O (stereo not given in full)
not listed: [19] | [20]
inactive: all other assays above

CC(O)CCCCn1c(=O)c2c(ncn2C)n(C)c1=O (stereo not given)
not listed: [17] | [19] | [20]
inactive: all other assays above

O=C(O)Cc1ccccc1Oc1ccc(Cl)cc1Cl
not listed: [20]
inactive: all other assays above

CCCCC(CC)COC(=O)CC#N (stereo not given)
not listed: [17] | [19] | [20]
inactive: all other assays above

Cc1ccc(NC(N)=O)cc1
not listed: [17] | [20]
inactive: all other assays above

N=C(N)N
inactive: all assays above

O=P(O)(O)C(O)(Cc1cccnc1)P(=O)(O)O
not listed: [17] | [20]
inactive: all other assays above
